Assay outcomes deposited in PubChem by several laboratories.
Measles CPE: protection of cells from measles virus; protection (pct of control), % at 4 µM; AID 841; actives 1.5% (n = 140,000); Measles virus-infected cells, CPE protection, absorbance; in the data active = protection mostly above about 24%, no sharp cut-off; inactive = mostly below about 26%
CYP2C9 act: activators of human CYP2C9 | P11712 | recombinant CYP2C9, luciferin-H conversion, luminescence; active compounds read high; factor 1 = untreated enzyme, 0 = blocked | activation factor at 5 µM | actives 1.4% (n = 96,000) | AID 1024;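 active = activation factor of 2 or more for CYP2C9 at a 5 µM dose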;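 also: 0 = sulfaphenazole-blocked wells and 1 = vehicle-only wells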
Target sequence (P11712 whole entry, looked up): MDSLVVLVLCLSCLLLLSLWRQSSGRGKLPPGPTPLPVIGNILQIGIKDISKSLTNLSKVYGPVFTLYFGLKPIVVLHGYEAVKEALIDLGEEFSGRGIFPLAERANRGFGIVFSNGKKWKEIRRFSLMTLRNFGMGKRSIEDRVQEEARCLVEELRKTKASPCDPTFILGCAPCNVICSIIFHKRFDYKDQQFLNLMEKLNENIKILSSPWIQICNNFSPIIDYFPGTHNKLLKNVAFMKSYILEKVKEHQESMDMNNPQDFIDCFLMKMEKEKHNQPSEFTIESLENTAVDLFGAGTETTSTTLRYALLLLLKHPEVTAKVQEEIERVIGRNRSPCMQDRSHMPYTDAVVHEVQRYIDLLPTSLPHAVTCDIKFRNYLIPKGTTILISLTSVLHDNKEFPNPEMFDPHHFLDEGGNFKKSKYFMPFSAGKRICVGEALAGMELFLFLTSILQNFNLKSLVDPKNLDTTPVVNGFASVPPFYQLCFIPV
CYP2C19 act: activators of human cytochrome P450 2C19 | P33261 | recombinant CYP2C19, luciferin-H EGE luminescence; active compounds read high; 0 = fully inhibited enzyme, 1 = untreated enzyme | activation factor at 5 µM | 96,000 tested, under 10 active | AID 1025;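 active = activation factor of at least 2 at 5 µM in the primary screen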;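 also: 0 = wells with 2.5 mM tranylcypromine and 1 = vehicle-only wells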
CYP2C19 inhib: inhibitors of human CYP2C19; inhibition, % at 5 µM; actives 21% (n = 96,000); CYP2C19 Supersomes, luciferin-H EGE luminescence, 30 min;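 active = CYP2C19 inhibition above a set limit at 5 µM in the primary screen, cut at about 50% in these data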;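 also: plate controls were negative control wells for no effect and 2.5 mM tranylcypromine positive control for full effect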
CYP2C9 inh: human CYP2C9 inhibition; CYP2C9 Supersomes, luciferin-H conversion, luminescence; inhibition, % at 5 µM; P11712; actives 20% (n = 96,000); AID 777;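 active = blocking of liver enzyme CYP2C9 beyond about 50% at 5 µM, limit read from the data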
* = called active by the depositor; nt = no result given. An excerpt weighted towards active compounds, which were near 22% of everything screened.

SMILES	Measles CPE	CYP2C9 act	CYP2C19 act	CYP2C19 inhib	CYP2C9 inh
COCCNC(=O)COc1ncnc2ccc(Br)cc12	2	0.9	0.9	5	12
COC(=O)c1cc(C(=O)OC)n(Cc2ccc(Cl)cc2Cl)n1	1	1.1	0.7	26	-6
Cc1ccc(-c2nn3c(C)nnc3s2)cc1NC(=O)c1cccnc1	5	0.4	0.5	50*	60*
C/C(CC(=O)Nc1ccc(Cl)c(Cl)c1)=N\NC(=O)Cc1ccccc1	19	nt	nt	nt	nt
CC(=O)C1=C(C)Nc2ncnn2C1c1ccccc1Cl (stereo not drawn)	101*	0.9	1	4	13
CCN(CC)C(=O)C1CCCN(c2ccc([N+](=O)[O-])cc2/C=N/NC(=O)c2cccc(Br)c2)C1 (stereo not drawn)	11	0.2	0.5	52*	85*
CN(CCc1ccccn1)Cc1ccc(Cl)cc1Cl	9	1	0.3	68*	2
COc1ccc(S(=O)(=O)n2nc(-c3cc(OC)c(OC)c(OC)c3)cc2N)cc1OC	29	nt	nt	nt	nt
CCN(CC)C(=O)Cn1cnc2c1c(=O)n(C)c(=O)n2C	44*	0.9	1.1	-14	9
COc1ccc(NC(=S)NC(NC(C)=O)C(Cl)(Cl)Cl)c([N+](=O)[O-])c1 (stereo not drawn)	36	nt	nt	nt	nt
O=C1/C(=C/c2cccnc2)Oc2cc(OS(=O)(=O)c3ccccc3)ccc21	14	0.4	0.7	35	56*
COc1ccc(NC(=O)Nc2ccc(N(C)C)cc2)cc1	-1	0.8	0.1	86*	21
CCOCC(=O)Nc1cc(C(=O)OC)cc(C(=O)OC)c1	3	nt	nt	nt	nt
COc1cc(S(=O)(=O)N2CCN(Cc3ccccc3)CC2)ccc1Br	14	1.4	0.7	35	-38
Cc1ccc(S(=O)(=O)N2CCCCC2)cc1NC(=O)CCOc1ccccc1	7	nt	nt	nt	nt
O=S(=O)(c1ccccc1)c1nc(-c2cccs2)oc1NCCCn1ccnc1	25	0.1	0	98*	92*
Cc1ccc(NC(=O)CC2S/C(=N/N=C/c3c[nH]c4ccccc34)NC2=O)cc1 (stereo not drawn)	13	nt	nt	nt	nt
O=C(NCc1ccco1)c1csc2c1CCCCC2	4	4.2*	0.6	43	-317
c1ccc(CCc2nc(-c3ccccc3)no2)cc1	7	1	0.9	13	3
Cc1ccc(NS(=O)(=O)c2ccc(OCC(=O)Nc3cccc([N+](=O)[O-])c3)c(C)c2)cc1	21	0.1	0.5	52*	89*
CNC(=O)NC(=O)CSc1nnc(C(F)(F)F)n1C	2	1.1	1.1	-5	-11
Cc1ccc(C(C(=O)NCc2ccco2)N(C(=O)CNC(=O)c2cccs2)c2ccc(C)cc2C)cc1 (stereo not drawn)	3	0.8	0.9	13	15
c1ccc(-c2noc(-c3cccc4ccccc34)n2)cc1	9	0.9	0.9	6	14
CCN(CC)CCNC(=O)c1ccc(N2CCCCC2)c(NS(=O)(=O)c2ccc(C)cc2)c1	8	0.6	0.5	46	42
NC(=O)c1cc2ccc(O)cc2oc1=NCc1ccccc1	22	nt	nt	nt	nt
SMILES	Measles CPE	CYP2C9 act	CYP2C19 act	CYP2C19 inhib	CYP2C9 inh
Cc1nc2ccc(S(=O)(=O)NCC(=O)N3CCC(N4CCCCC4)CC3)cc2s1	10	0.6	1.1	-12	36
COCCn1c(C)cc(C(=O)CN2C(=O)NC3(CCCCCCC3)C2=O)c1C	11	3.9*	0.8	25	-285
C=CCn1c(SCC(=O)c2cc(C)n(CC3CCCO3)c2C)nnc1-c1ccccc1 (stereo not drawn)	7	0.9	0.3	73*	8
COC(=O)c1ccccc1S(=O)(=O)N(Cc1cc2ccc(OC)cc2[nH]c1=O)CC1CCCO1 (stereo not drawn)	33	0.1	0.6	38	90*
CN1CCN(C2=Cc3ccccc3Sc3cc(F)c(Cl)cc32)CC1	17	nt	nt	nt	nt
CC(C)CC(=O)Nc1nc2ccc(S(=O)(=O)N3CCOCC3)cc2s1	5	0.9	1.1	-15	15
CCOc1ccccc1OCCn1nnc2ccccc21	10	1.8	0.2	83*	-76
COc1ccc(Br)cc1C1CC(=O)N2CN(C)CSC2=C1C#N (stereo not drawn)	14	0.1	0.4	60*	88*
CCOC(=O)c1oc2ccccc2c1CN1CCN(C(=O)c2ccccc2)CC1	15	0.5	0.6	43	46
COc1ccc(NC(=O)c2c(F)c(F)c(F)c(F)c2F)cc1Cl	4	1	0.7	32	0
O=C(c1ccco1)N1CCC(c2ccccc2)C1 (stereo not drawn)	4	0.5	0.2	78*	51*
CCCc1cc(-c2[nH]ncc2-c2ccc3c(c2)OCCCO3)c(O)cc1OC	12	0	0.1	86*	100*
O=C(O)c1ccccc1C(=O)NCc1ccccc1	14	1.1	0.8	25	-9
COC(=O)c1ccc(N2CCCCC2)c(NS(=O)(=O)c2ccc(C)cc2)c1	4	0.1	0.7	32	87*
CC1CCCN(C2=C(Cl)C(=O)N(c3cccc(Cl)c3)C2=O)C1 (stereo not drawn)	13	nt	nt	nt	nt
CC1CCCC(C)N1C(=O)CSc1nnc(C2CCCCC2)o1 (stereo not drawn)	0	0.9	0.4	59*	12
CC(C)(Oc1ccc(Cl)cc1)C(=O)OCC(=O)Nc1ncc(Cl)cc1Cl	21	0.5	0.1	91*	48
CC(C)C1CC(c2csc(N)n2)CCO1 (stereo not drawn)	2	0.9	0.6	38	15
O=C(Nc1cccc(Cl)c1)c1ccc2c(=O)n3c(nc2c1)CCCCC3	0	0.4	0.7	26	63*
CCOC(=O)COc1ccc2c3c(c(=O)oc2c1C)CCC3	6	0.2	0.4	65*	79*
Cc1[nH]c2ccc(-c3n[nH]c(=S)n3Cc3ccccc3)cc2c1C	30	nt	nt	nt	nt
O=C(Cn1nnc2ccccc2c1=O)NCCc1ccc(F)cc1	24	nt	nt	nt	nt
COc1ccc(NC(=O)CN2CCN(S(=O)(=O)c3ccc(C(C)C)cc3)CC2)cc1OC	13	0.6	0.6	44	41
CCOC(=O)c1cccc(NC(=O)CSc2nnc(COc3ccccc3)n2CC)c1	3	0.4	0.4	58*	63*
COc1ccc(/C=C2/CCc3ccccc3C2=O)cc1OC	7	nt	nt	nt	nt
SMILES	Measles CPE	CYP2C9 act	CYP2C19 act	CYP2C19 inhib	CYP2C9 inh
Cc1cccc(OCC(=O)N2CCC(N3CCOCC3)CC2)c1	1	1	0.9	6	-3
COc1ccc(C(c2nnnn2Cc2ccccc2)N2CCN(c3ccccc3)CC2)cc1 (stereo not drawn)	3	0.1	0.1	91*	86*
COC(=O)Nc1ccc(S(=O)(=O)N2CCCC(C(=O)Nc3cccc4c3OCCO4)C2)cc1 (stereo not drawn)	1	0.2	0.4	64*	83*
CCNC(=S)N1CCN(c2cccc(C(F)(F)F)c2)CC1	6	nt	nt	nt	nt
COc1ccccc1NC(=O)NCc1ccc2c(c1)OCO2	7	1.1	0.5	54*	-6
O=C(CSc1nnc(COc2ccccc2F)n1-c1ccccc1)NC1CCS(=O)(=O)C1 (stereo not drawn)	30	nt	nt	nt	nt
